Experimental data reported in PubChem BioAssay AID1003 (National Center for Advancing Translational Sciences (NCATS), 2008).
Activity calls are given as the source filed them.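 How the source made its calls: active means compounds that block the bacterial enzyme AmpC beta-lactamase with detergent present and have a measured Ki; inactive means the rest.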

Molecular target: Beta-lactamase (Escherichia coli (strain K12)) (UniProt P00811)
Assay: Confirmation Cuvette-Based Assay for Inhibitors of AmpC Beta-Lactamase (assay with detergent)
Conditions: purified AmpC, nitrocefin hydrolysis absorbance, 0.01% Triton
Method: NIH Molecular Libraries Screening Centers Network [MLSCN] NIH Chemical Genomics Center [NCGC] MLSCN Grant: MH079825-01 Assay Provider: Shoichet, Brian K. This aggregation profiling approach exploits the sensitivity of aggregate formation to detergent. Inhibition of b-lactamase is measured in the presence and absence of 0.01% Triton X-100 (Feng 2007). This particular assay is a confirmation of previous qHTS (Inglese, 2006), Pubchem AID 584, assay with presence of 0.01% Triton X-100. For a related assay without detergent, see AID 585. Compounds that inhibit only in the absence of detergent are considered likely promiscuous aggregators. This confirmation assay is a cuvette-based screen of an oxadiazole carbamate series which is an expansion around docking hit Pubchem SID 4244870.
Reactions were performed in methylacrylate cuvettes in 1 mL of reaction volume. The beta-lactamase assay contained 1 nM AmpC beta-lactamase, 200 uM Nitrocefin and varying amounts of Triton X-100 (either 0.00002% or 0.1%). Compound and enzyme were incubated for 5 minutes before the reaction was initiated by addition of substrate. Nitrocefin hydrolysis was monitored as an increase in absorption at 482 nm on an Agilent 8453 UV-visible spectrophotometer at room temperature.

Sequence of Beta-lactamase (Escherichia coli (strain K12)) (P00811 whole entry, looked up): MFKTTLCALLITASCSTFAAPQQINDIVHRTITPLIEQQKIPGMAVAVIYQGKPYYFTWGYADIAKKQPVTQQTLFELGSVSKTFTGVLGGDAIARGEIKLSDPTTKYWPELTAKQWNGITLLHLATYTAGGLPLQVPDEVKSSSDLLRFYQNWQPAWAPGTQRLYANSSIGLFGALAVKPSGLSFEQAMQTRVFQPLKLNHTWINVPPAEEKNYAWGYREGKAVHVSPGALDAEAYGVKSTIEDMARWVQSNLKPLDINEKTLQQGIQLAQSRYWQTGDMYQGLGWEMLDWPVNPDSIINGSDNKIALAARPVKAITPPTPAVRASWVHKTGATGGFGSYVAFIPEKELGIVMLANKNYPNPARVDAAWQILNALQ

Ki, active:
O=C(O)c1ccc2c(c1)C(=O)N([C@H](Cc1cccc3ccccc13)C(=O)O)C2=O 5 µM, Cn1cc(C[C@H](C(=O)O)N2C(=O)c3ccc(C(=O)O)cc3C2=O)c2ccccc21 17 µM, CC(C)(C)c1ccc(C[C@H](C(=O)O)N2C(=O)c3ccc(C(=O)O)cc3C2=O)cc1 11 µM, O=C(O)c1ccc2c(c1)C(=O)N([C@H](Cc1c[nH]c3ccccc13)C(=O)O)C2=O 17 µM, Cc1ccc(C[C@H](C(=O)O)N2C(=O)c3ccc(C(=O)O)cc3C2=O)c(C)c1 17 µM, O=C(O)c1ccc2c(c1)C(=O)N([C@H](Cc1c3ccccc3cc3ccccc13)C(=O)O)C2=O 12 µM, O=C(O)c1ccc2c(c1)C(=O)N([C@H](Cc1ccc3ccccc3c1)C(=O)O)C2=O 14 µM, O=C(O)c1ccc2c(c1)C(=O)N([C@H](Cc1ccc(-c3ccccc3)cc1)C(=O)O)C2=O 15 µM
